This is part of a sample that, as a whole, favours compounds with a hit. Of some 83,000 tested, about 20% had one in any assay.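 Cells were grown in 96-well plates and exposed to the test compound at a single concentration for 48 hours; results are reported as percent growth, with values below 10 considered active.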 A number with no mark means an inactive call. Activity calls are given as the source filed them.
Experiments:
Assay in all cases: NCI-60 one-dose screen, 48 h (100 = growth as untreated, 0 = no growth, -100 = all killed)
Conditions in all cases: 10 µM unless noted
HCT-15 colon = tested on: HCT-15 colon
HT29 colon = tested on: HT29 colon
SNB-75 CNS = tested on: SNB-75 CNS
SNB-19 CNS = tested on: SNB-19 CNS
U251 CNS = tested on: U251 CNS
PC-3 prostate = tested on: PC-3 prostate
SK-MEL-5 melanoma = tested on: SK-MEL-5 melanoma
UACC-62 melanoma = tested on: UACC-62 melanoma
SK-MEL-28 melanoma = tested on: SK-MEL-28 melanoma
SK-MEL-2 melanoma = tested on: SK-MEL-2 melanoma
EKVX NSCLC = tested on: EKVX NSCLC
SN12C renal = tested on: SN12C renal
UO-31 renal = tested on: UO-31 renal
TK-10 renal = tested on: TK-10 renal
ACHN renal = tested on: ACHN renal
CAKI-1 renal = tested on: CAKI-1 renal
A498 renal = tested on: A498 renal
CCRF-CEM leukemia = tested on: CCRF-CEM leukemia
MOLT-4 leukemia = tested on: MOLT-4 leukemia
LOX IMVI melanoma = tested on: LOX IMVI melanoma

CS(=O)(=O)Nc1cncc(-c2ccc3ncnc(NCc4ccccc4)c3c2)c1
growth (HCT-15 colon): 64.3% | growth (HT29 colon): 65.1% | growth (SNB-75 CNS): 5.11% (active) | growth (SNB-19 CNS): 39% | growth (U251 CNS): 22.1% | growth (PC-3 prostate): 42.1% | growth (SK-MEL-5 melanoma): -82.9% (active) | growth (UACC-62 melanoma): 29.2% | growth (SK-MEL-28 melanoma): 40.3% | growth (SK-MEL-2 melanoma): -8.92% (active) | growth (EKVX NSCLC): 55.2% | growth (SN12C renal): 34.8% | growth (UO-31 renal): 52.7% | growth (TK-10 renal): 63% | growth (ACHN renal): 77.5% | growth (CAKI-1 renal): 60.7% | growth (A498 renal): 63.8% | growth (CCRF-CEM leukemia): 17% | growth (MOLT-4 leukemia): -26% (active)

O=C(Cc1c(-c2ccccc2[N+](=O)[O-])n(-c2ncnc3c2c(-c2ccccc2)c(-c2ccccc2)n3Cc2ccccc2)[nH]c1=O)c1ccc(Cl)c(Cl)c1
growth (HCT-15 colon): 46.9% | growth (HT29 colon): 18.4% | growth (SNB-75 CNS): 14% | growth (SNB-19 CNS): 16.8% | growth (U251 CNS): 28.1% | growth (PC-3 prostate): 8.7% (active) | growth (SK-MEL-5 melanoma): -45.3% (active) | growth (UACC-62 melanoma): -9.59% (active) | growth (SK-MEL-28 melanoma): 27.8% | growth (SK-MEL-2 melanoma): -22.4% (active) | growth (EKVX NSCLC): 14.6% | growth (SN12C renal): 12.6% | growth (UO-31 renal): 41.7% | growth (TK-10 renal): 38.5% | growth (ACHN renal): 25.4% | growth (CAKI-1 renal): 9.03% (active) | growth (A498 renal): 56.1% | growth (CCRF-CEM leukemia): 13.2% | growth (MOLT-4 leukemia): 24.1%

Cc1ccc2nc(COc3ccc(C(=O)NNC(=O)Nc4ccc(Cl)c(C(F)(F)F)c4)cc3)[nH]c2c1
growth (HCT-15 colon): 97.2% | growth (HT29 colon): 75.9% | growth (SNB-75 CNS): 94.1% | growth (SNB-19 CNS): 24.9% | growth (U251 CNS): -1.34% (active) | growth (PC-3 prostate): 18.1% | growth (SK-MEL-5 melanoma): 35.3% | growth (UACC-62 melanoma): 40.1% | growth (SK-MEL-28 melanoma): -35.4% (active) | growth (SK-MEL-2 melanoma): 98.4% | growth (EKVX NSCLC): 77.3% | growth (SN12C renal): 38.7% | growth (UO-31 renal): 110% | growth (TK-10 renal): 110% | growth (ACHN renal): 89.7% | growth (CAKI-1 renal): 73.2% | growth (A498 renal): 116% | growth (CCRF-CEM leukemia): 41.6% | growth (MOLT-4 leukemia): 75.5%

NS(=O)(=O)c1cccc(Nc2nc(SCC(=O)c3ccc(F)cc3)nc3ccccc23)c1
growth (HCT-15 colon): 8.07% (active) | growth (HT29 colon): 18.3% | growth (SNB-75 CNS): 28.3% | growth (SNB-19 CNS): 11.9% | growth (U251 CNS): -12% (active) | growth (PC-3 prostate): 16.6% | growth (SK-MEL-5 melanoma): -29.1% (active) | growth (UACC-62 melanoma): -49.8% (active) | growth (SK-MEL-28 melanoma): 26.8% | growth (SK-MEL-2 melanoma): -47% (active) | growth (EKVX NSCLC): 28% | growth (SN12C renal): 15.8% | growth (UO-31 renal): 17.9% | growth (TK-10 renal): 44.6% | growth (ACHN renal): 25.9% | growth (CAKI-1 renal): 21.9% | growth (A498 renal): 71.1% | growth (CCRF-CEM leukemia): 1.38% (active) | growth (MOLT-4 leukemia): 2.93% (active)

CCOc1ccc(-c2cc(-c3cc(C(C)C)c(O)cc3C)nn2-c2ccc(S(N)(=O)=O)cc2)cc1
growth (HCT-15 colon): 4.81% (active) | growth (HT29 colon): 98.5% | growth (SNB-75 CNS): 32.6% | growth (SNB-19 CNS): 49% | growth (U251 CNS): 27.8% | growth (PC-3 prostate): 42.4% | growth (SK-MEL-5 melanoma): 26.3% | growth (UACC-62 melanoma): 24% | growth (SK-MEL-28 melanoma): 58.5% | growth (EKVX NSCLC): 30.9% | growth (SN12C renal): 30.6% | growth (UO-31 renal): 48.6% | growth (TK-10 renal): 84.2% | growth (ACHN renal): 54.1% | growth (CAKI-1 renal): 58.7% | growth (CCRF-CEM leukemia): 11.3% | growth (MOLT-4 leukemia): 11.6%

COc1cc(CNC(=O)[C@]23CCC(C)(C)CC2C2=CCC4[C@@]5(C)CCC(OC(C)=O)C(C)(C)C5CC[C@@]4(C)[C@]2(C)CC3)ccc1OCc1cn(-c2ccc(Cl)cc2Cl)nn1 (some centres undefined)
growth (HCT-15 colon): 111% | growth (HT29 colon): 98% | growth (SNB-75 CNS): 118% | growth (SNB-19 CNS): 89.8% | growth (PC-3 prostate): 98.3% | growth (SK-MEL-5 melanoma): 103% | growth (UACC-62 melanoma): 81.4% | growth (LOX IMVI melanoma): 98.3% | growth (SK-MEL-28 melanoma): 117% | growth (SK-MEL-2 melanoma): 99.8% | growth (EKVX NSCLC): 86.5% | growth (SN12C renal): 94.1% | growth (UO-31 renal): 80.2% | growth (TK-10 renal): 134% | growth (ACHN renal): 101% | growth (CAKI-1 renal): 77.9% | growth (A498 renal): 146% | growth (CCRF-CEM leukemia): 98.2% | growth (MOLT-4 leukemia): 104%

CCCCCCCCCc1ccc(C(=O)Nc2cc(C)ccc2C(=O)OC)cc1
growth (HCT-15 colon): 103% | growth (HT29 colon): 98.9% | growth (SNB-75 CNS): 117% | growth (SNB-19 CNS): 106% | growth (U251 CNS): 112% | growth (PC-3 prostate): 105% | growth (SK-MEL-5 melanoma): 102% | growth (UACC-62 melanoma): 83.7% | growth (SK-MEL-28 melanoma): 107% | growth (SK-MEL-2 melanoma): 111% | growth (EKVX NSCLC): 109% | growth (UO-31 renal): 98.4% | growth (TK-10 renal): 121% | growth (ACHN renal): 109% | growth (CAKI-1 renal): 98.8% | growth (A498 renal): 128% | growth (CCRF-CEM leukemia): 87.9% | growth (MOLT-4 leukemia): 97.5%

NC(=O)c1ccc(-c2ccc3ncnc(N4CCc5cc(F)c(Cl)cc54)c3c2)cn1
growth (HCT-15 colon): 59.9% | growth (HT29 colon): 91.6% | growth (SNB-75 CNS): 106% | growth (SNB-19 CNS): 74.3% | growth (U251 CNS): 87.4% | growth (PC-3 prostate): 50.8% | growth (SK-MEL-5 melanoma): 76.2% | growth (UACC-62 melanoma): 71.8% | growth (SK-MEL-28 melanoma): 91.7% | growth (SK-MEL-2 melanoma): 95.2% | growth (EKVX NSCLC): 19.5% | growth (SN12C renal): 61.9% | growth (UO-31 renal): 33.1% | growth (TK-10 renal): 28.2% | growth (ACHN renal): 30.3% | growth (CAKI-1 renal): 31.1% | growth (A498 renal): 74.7% | growth (CCRF-CEM leukemia): 44.2% | growth (MOLT-4 leukemia): 18.4%

— PubChem BioAssay (NCI)
